Source: PubChem BioAssay (NCI)
The panel holds about 83,000 compounds, 20% with a hit somewhere; the sample as a whole holds those more often.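 Growth was measured after 48 h exposure to one concentration of compound in 96-well plates. Values under 10 count as active.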 Calls of active or inactive are those of the source.

Each compound was assayed on HL-60(TB) leukemia (assay: NCI-60 one-dose screen, 48 h (100 = growth as untreated, 0 = no growth, -100 = all killed)). Details: 10 µM unless noted.

Row | Structure (SMILES) | growth
1 | COc1cc(C2CC(=O)Nc3c2cnn3C)cc(OC)c1OC (stereo not given) | 97.6% (inactive)
2 | O=C1c2cccc3c([N+](=O)[O-])ccc(c23)C(=O)N1CCCCl | -25.4% [100 µM] (active)
3 | O=C(/C=C/c1cccc(Oc2ccccc2)c1)c1ccc(Nc2nc(Nc3ccc(F)cc3)nc(Nc3ccc(Cl)cc3)n2)cc1 | -38.2% (active)
4 | O[C@H]1CO[C@H]2[C@@H]1OC[C@@H]2Oc1ccc(Nc2ccnc(Nc3ccc(O[C@H]4CO[C@H]5[C@@H]4OC[C@@H]5O)c(Cl)c3)n2)cc1Cl | -7.8% (active)
5 | NC(=NCCCOc1ccc(F)cc1)Nc1ccc(Cl)cc1 | 72% (inactive)
6 | CC(C)(C)C(=O)/C=C/c1ccc([N+](=O)[O-])cc1 | 75.2% (inactive)
7 | C=CC(=O)Nc1ccc2ncnc(Nc3cccc(NS(=O)(=O)CCC)c3Cl)c2c1 | 80.7% (inactive)
8 | COc1ccc(C(=O)C/C(=C\c2ccc(O)c(OC)c2)C(=O)NN)cc1 | 66.4% (inactive)
9 | CCN(CC)c1ccc(C(O)C2=CC(=O)c3ccccc3C2=O)cc1 (stereo not given) | -1.99% (active)
10 | COc1ccc2c(c1)oc1c(C)c3c(c(C)c12)C(=O)N(Nc1ccccc1)C3=O | 107% (inactive)
11 | Nc1ccc(/C=N/Nc2ccnc3c(O)cccc23)c2cccnc12 | 17.9% (inactive)
12 | CCOC(=O)c1sc(NC(=O)COc2ccc(/C=C3\Cc4ccc(Cl)cc4C3=O)cc2)nc1C | 98% (inactive)
13 | COc1cccc2c1C(=O)c1c(O)c3c(c(O)c1C2=O)C[C@@](O)(/C(C)=N/NC(=O)c1cccc([N+](=O)[O-])c1)C[C@@H]3OC1CC(N)C(O)C(C)O1 (stereo not given in full) | -45.1% (active)
14 | CCCC(=O)OCC(COC(=O)CCC)OC(=O)CCC | 100% (inactive)
15 | c1ccc([P+](c2ccccc2)(c2ccccc2)c2ccc3c4ccc([P+](c5ccccc5)(c5ccccc5)c5ccccc5)c5cccc(c6cccc2c63)c54)cc1 | 11.2% (inactive)
16 | Nc1ccc2c(c1)C(=O)c1cc(Cl)c(Cl)cc1-2 | 76.2% (inactive)
17 | O=C1C(Cl)=C(Nc2ccc3c(c2NC2=C(Cl)C(=O)c4ccccc4C2=O)C(=O)c2ccccc2C3=O)C(=O)c2ccccc21 | -8.26% (active)
18 | COc1ccc(-c2nc(C#N)c(NCC(c3ccco3)N3CCCC3)o2)cc1 (stereo not given) | -14.1% (active)
19 | O=C1C(Cl)=C(Cl)C(Cl)(Cl)C(Cl)C1(Cl)Cl (stereo not given) | 77.7% (inactive)
20 | CO[C@H]1C[C@@H]2CC[C@@H](C)[C@@](O)(O2)C(=O)C(=O)N2CCCC[C@H]2C(=O)O[C@H]([C@H](C)C[C@@H]2CC[C@@H](OCCO)[C@H](OC)C2)CC(=O)[C@H](C)/C=C(\C)[C@@H](O)[C@H](OC)C(=O)[C@H](C)C[C@H](C)\C=C/C=C/C=C/1C | 75.7% (inactive)

Row | Structure (SMILES) | growth
21 | COC(=O)[C@]12CCC(C)(C)C[C@H]1[C@H]1C(=O)C[C@@H]3[C@@]4(C)c5c([nH]c6ccccc6c5=O)C(C)(C)[C@@H]4CC[C@@]3(C)[C@]1(C)CC2 | 21.8% (inactive)
22 | C=C(C)[C@@H]1CC[C@]2(CO)CC[C@]3(C)[C@H](CC[C@@H]4[C@@]5(C)CC[C@H](O)C(C)(C)[C@@H]5CC[C@]43C)[C@@H]12 | 66.4% (inactive)
23 | CC(=O)O[C@H]1CC[C@@]2(C)[C@@H](CC[C@@H]3[C@@H]2CC(=O)[C@@]2(C)[C@H]3C[C@@H](C3CCCC3=O)[C@@H]2C(C)=O)C1 (stereo not given in full) | 51.8% (inactive)
24 | O=C(O)CC1Cc2ccccc2C1C(=O)O (stereo not given) | 65% (inactive)
25 | COc1ccc(-c2ccc(-c3ccc(C(=N)N)s3)s2)cc1Cl | -41.8% (active)
26 | CC(C)(C)c1cc(/C=N\NC(=O)/C=C/C=C/c2ccc3c(c2)OCO3)c(O)c(C(C)(C)C)c1 | 84.1% (inactive)
27 | COc1ccc(C2C(C#N)=C(N)Oc3c2sc2c(Br)cccc32)cc1 (stereo not given) | -9.13% (active)
28 | COc1cccc(NC(=O)Nc2ccc(Nc3ncnc4sc5c(c34)CCN(C(=O)CCl)C5)cc2)c1 | 90% (inactive)
29 | O=C(NNC(=O)c1cccc(Cl)c1)c1ccccc1 | 94.3% (inactive)
30 | Cc1cc(N/N=C/c2nc(-c3ccc(Br)cc3)oc2C)c2cc(Cl)ccc2n1 | -0.0323% (active)
31 | CC(=O)Nc1cscc1NC(C)=O | 96.7% (inactive)
32 | CSc1ccccc1C#C/C=C\C#Cc1ccccc1N1CCCC1=O | -33.4% (active)
33 | COc1ccc2c(CCCCC(c3ccccc3)c3ccccc3)c3[n+](cc2c1OC)CCc1cc2c(cc1-3)OCO2 | -35.5% (active)
34 | O=C1/C(=C/c2cn(-c3ccccc3)nc2-c2ccccc2)SC(=S)N1c1ccc(Cl)cc1 | 86% (inactive)
35 | Nc1c(C(=O)Nc2cccc3ccccc23)sc2nc3c(cc12)CCCCCC3 | -31% (active)
36 | CCOC(=O)C(=Cc1c(-c2ccccc2)[nH]c2ccccc12)C(=O)OCC | -52% (active)
37 | FC(F)(F)Oc1cccc(-c2cnc3ccc(-c4ccncc4)nn23)c1 | -19.3% (active)
38 | O=C(N/N=C\c1ccc(-c2ccc(Br)cc2)o1)c1cc2oc(-c3cccc(C(F)(F)F)c3)cc2[nH]1 | 146% (inactive)
39 | COc1ccc(Cl)cc1Nc1nc(C(F)(F)F)ccc1C(=O)N/N=C/c1ccc(Cl)cc1 | 9.34% (active)
40 | CCOC(=O)/C(C#N)=C(/C)C1CC1 | 110% (inactive)
